Source: PubChem BioAssay (National Center for Advancing Translational Sciences (NCATS))
Sampled rows, rich in hits. Any-hit rate of the full collection: about 21%.
NS1 inh: influenza NS1 inhibition; AID 2326; Potency, µM (titrated, usually from 46.1 µM), for inactives: at the top dose activity, positive = more growth; 270,000 compounds, 0.4% hits; calls by dose curve; further: potency means the concentration at half of the fitted maximal effect; actives are rising curves; nearly all actives have a fitted effect of over 50% in size
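In this qHTS, NS1 from influenza A is expressed in budding yeast, where it slows growth. Cells are switched from glucose to 2% galactose medium (pH 6.0, -URA), treated with compound, and growth recovery is read at OD600.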
Pf growth 96h: P. falciparum growth inhibition at 96 hours. P. falciparum luciferase reporter growth, 96 h. Potency, µM (top dose mostly 28.7 µM), without a hit: at the top dose activity change, negative = inhibition, most hits filed as inhibitors. 320,000 compounds, 6.9% hits. AID 504834; further: potency means the concentration at half of the fitted maximal effect; on the % scale 0 is the no-effect control and ±100 the full control effect
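P. falciparum expressing integrated firefly luciferase, in erythrocytes at 2% hematocrit, 0.05% parasitemia, incubated with compounds 96 h at 37 C, 5% CO2. Growth inhibition read as loss of luminescence; two-generation exposure targets delayed-death apicoplast inhibitors.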
Shiga toxin inh: Shiga toxin inhibition; Vero cells, Shiga toxin protein synthesis inhibition reporter; 290,000 compounds, 9.2% hits; inhibition, % at 38.7 µM; in the data active means inhibition mostly above about 28%, no sharp cut-off; inactive means mostly below about 43%; further: 0% is about no effect
SARS PLpro yeast: inhibitors of SARS-CoV papain-like protease in yeast | S. cerevisiae expressing SARS-CoV PLpro, growth rescue | Potency, µM (doses to about 32.9 µM), for inactives: at the highest dose activity, positive = growth rescue, hits mostly activators | AID 485353 | 330,000 compounds, 0.19% hits; calls by dose curve; further: potency means the concentration at half of the fitted maximal effect; 0% is about no effect; nearly all actives have a fitted effect of over 55% in size
CHX counter: counter-screen for Shiga toxin inhibitors: cycloheximide protein synthesis inhibition; cell reporter, cycloheximide protein synthesis inhibition counterscreen; max response, %; 300,000 compounds, 12% hits; AID 2314; in the data active means max response mostly above about 13%, no sharp cut-off; inactive means mostly below about 14%; further: read at 38.3 µM for the half of the compounds with a filed dose; 0% is about no effect
Pf growth 48h: P. falciparum growth inhibition at 48 hours (one generation); P. falciparum luciferase growth in erythrocytes, 48 h; Potency, µM (titrated, usually from 28.7 µM), without a hit: at the top dose activity change, negative = inhibition, hits mostly inhibitors; 310,000 compounds, 5.9% hits; AID 504832; further: potency means the concentration at half of the fitted maximal effect; on the % scale 0 is the no-effect control and ±100 the full control effect
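Parasite viability was followed by luminescence of a genomically integrated firefly luciferase. Cultures held 0.1% parasitemia at 2% hematocrit (final), incubated under 5% CO2 at 37 C.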
Active calls of the source: *; u = inconclusive; x = no result given. Unless noted, the call rests on the fitted dose curve; in most records, active means well fitted inhibition curve with a large enough effect; inconclusive means small, poorly fitted or top-dose-only effect, or another doubt; inactive means no such curve, though single readings can be large or run the other way.

SMILES	NS1 inh	Pf growth 96h	Shiga toxin inh	SARS PLpro yeast	CHX counter	Pf growth 48h
Cc1ccc2nc3c(c(Nc4ccc(O)cc4)c2c1)CCC3	5%	-87%	21	2%	2	2.3µM*
CN(C)c1cc[n+](CC(=O)N2CCCc3ccccc32)cc1	x	u	-7	-4%	-1	5.2µM*
CC(=O)c1cccc(NC(=S)N2CCc3ccccc32)c1	8%	18%	157*	2%	63*	58%
O=C(COC(=O)c1sc2ccccc2c1Cl)NC1CCCCC1	-18%	43%	13	-16%	20*	16%
O=C(CC1SC(N2CCOCC2)=NC1=O)Nc1cc([N+](=O)[O-])ccc1Cl (configuration not stated)	x	-4%	-32	2%	-3	-1%
Cc1nn(Cc2ccccc2)c(N)c1C#N	-6%	12µM*	-8	-2%	-4	15%
Cc1cc(C(F)(F)F)nc(SCC(=O)Nc2cc(C)on2)n1	-3%	18%	-21	-1%	-4	x
COc1ccc(CC(=O)NC(C)c2ccc3ccccc3c2)cc1 (configuration not stated)	4%	u	-1	-8%	-2	27%
CN1C(=O)CSc2ccc(NC(=O)N3CCN(c4ccccc4)CC3)cc21	x	24%	-3	-4%	14	u
C=CCn1c(-c2ccc(OC)cc2)csc1=Nc1c(C)n(C)n(-c2ccccc2)c1=O	-8%	15µM*	-22	1%	-4	x
COc1ccc(NC(=O)CCCN2C(=O)CN(C)C2=O)cc1Cl	x	30%	x	5%	x	11%
O=C(Cn1cnc([N+](=O)[O-])c1)NC1CCCC1	6%	13%	-2	17%	-2	1%
CCCN1CCN(C(=O)C2CCN(c3nnc(C)c4c(C)n(-c5ccc(C)cc5)nc34)CC2)CC1	0%	u	-7	0%	-2	10µM*
CC(=O)Nc1cccc(OCC(=O)NC(C)c2ccc3ccccc3c2)c1 (configuration not stated)	16%	0%	-8	-1%	-1	16%
CC(C)C(=O)NN(C(=O)C(C)C)c1nc2ccccc2s1	-1%	24%	16	-1%	-1	-2%
Cn1c(CC(=O)NNC(=O)c2cccnc2)nc2ccccc21	x	6%	x	-6%	x	1%
NNC(=O)CN1C(c2ccccc2)=Nc2ccc(Br)cc2C1c1ccccc1 (configuration not stated)	x	13%	-11	2%	5	u
Cc1ccc(NC(=O)c2cc(NC(=O)C3CC=CCC3C(=O)O)ccc2N2CCOCC2)cc1Cl (configuration not stated)	16%	x	-24	-5%	-2	4%
Fc1ccc(N/N=C/C=C/c2ccccc2)c(F)c1	-10%	u	34*	-39%	32*	48%
O=C(CCCc1ccccc1)Nc1cccnc1Cl	1%	41%	74	0%	10	-6%
O=C([C@H](Cc1ccccc1)NS(=O)(=O)c1ccc(Cl)cc1)N1CC[C@@]2(O)CCCC[C@H]2C1	7%	u	-3	3%	-2	13µM*
O=C(N/N=C/c1c[nH]c2ccccc12)c1cccs1	2%	72%	94*	1%	45*	78%
CCOC(=O)NC1(Nc2ccc(Cl)cn2)Oc2ccccc2O1	-13%	u	34	1%	8.1*	26%
O=CNC(Cc1ccccc1)C(=O)O (configuration not stated)	0%	u	23	-3%	-4	x
CCOC(=O)c1c(C)oc2c1c(C(c1ccccc1)N1CCOCC1)c(O)c1ccccc12 (configuration not stated)	2%	u	141*	-20%	71*	x
SMILES	NS1 inh	Pf growth 96h	Shiga toxin inh	SARS PLpro yeast	CHX counter	Pf growth 48h
CS(=O)(=O)Nc1ccc(C2=NN(C(=O)c3ccco3)C(c3ccc(F)cc3)C2)cc1 (configuration not stated)	x	u	-9	-2%	7	u
Cc1ccc(NC(=O)N2C3CCCC2CC(NC(=O)C(C)(C)C)C3)cc1 (configuration not stated)	25%	36%	3	6%	3	-27%
Cc1ccc(OCc2cc(C(=O)N(C)Cc3cc(C4CC4)n[nH]3)no2)cc1C	19%	-6%	32	7%	9	-5%
CC(=O)Nc1ccccc1C(=O)C(=O)NCCc1ccccc1	x	u	52	-1%	4	63%
COc1cccc(NC(=O)CC(=O)c2ccc([N+](=O)[O-])cc2)c1	-4%	36%	71*	-1%	51*	-13%
CCN1CCN(C(=O)c2ccccc2N(Cc2ccccc2)S(=O)(=O)c2ccc(C)cc2)CC1	-1%	15µM*	-16	-3%	-4	x
